# Results from PubChem BioAssay AID1159506 (National Center for Advancing Translational Sciences (NCATS), 2015).
# In all, about 59,000 sequences were measured (the read-out: median about -0.00055, lowest 2% from about -2 on). Only a selection was taken, and the lowest values are over-represented in it overall.
# Experiment: Identification of proteins required for the processing of the EWS-FLI1 nascent transcript;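 note: robust z of luciferase light less the median z of siRNAs with the same seed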
# Settings: TC32 Ewing sarcoma NR0B1-luc vs CMV-luc (EWS-FLI1 target promoter against control promoter), 48 h; screened at 20 nM (by protocol)
# Experimental: Ewing sarcoma (ES) cells depend on the EWS-FLI1 fusion transcription factor for cell survival. Using an assay of EWS-FLI1 activity and genome-wide siRNA screening we have identified proteins required for the processing of the EWS-FLI1 nascent transcript. Parallel genome-wide siRNA-mediated RNAi screens were conducted in Ewing sarcoma TC32 cell lines expressing a luciferase (luc) reporter protein driven by either the promoter of the EWS-FLI1 target gene NR0B1 (TC32-NR0B1-luc) or the CMV promoter (TC32-CMV-luc). Luciferase activity was assessed 48 hours post siRNA-transfection.
# Twenty microl of serum-free media containing Lipofectamine RNAiMax (0.05 microl) was added to wells containing siRNA (0.8 pmol). Lipid and siRNA were allowed to complex for 45 min at ambient temperature before addition of 600 cells in RPMI-1640, 20% FBS to yield final transfection mixtures containing 20 nM siRNA in RPMI-1640, 10% FBS. Luciferase expression was measured using OneGlo (Promega, Madison, WI). The genome-wide screening campaign was conducted using Ambion's human genome library version 4.1 (Ambion, Austin TX). This library targets approximately 21000 human genes, three siRNAs per gene. Each siRNA is arrayed in an individual well of a 384-well plate. Parallel transfections were conducted in TC32-NR0B1-luc and TC32-CMV-luc cell lines and luciferase expression (OneGlo, Promega) was assayed 48 h later on a PerkinElmer Envision 2104 Multilabel plate reader (PerkinElmer, Waltham, MA). Qiagen's AllStars Negative control was incorporated on all screening plates for normalization (16 wells per plate). Qiagen, Germantown, MDsiGL4 was incorporated as a positive transfection control (16 wells per plate) on all plates. […] The raw luciferase data for the NR0B1- and CMV-luc screens were normalized and z-score-MAD transformed using standard methods (Chung et al., 2008). The miRNA-like seed sequence of every siRNA was determined and the median z-score for all siRNA sequences with the same seed sequence was calculated. This z-score was subtracted from the z-score associated with each siRNA with that seed sequence to generate a seed-adjusted z-score value (Z) that was used when the results for the three siRNAs corresponding to each gene were compared (Marine et al., 2012)
row,Sequence,seed-corrected z-score
1,AUAGUUGCAAUCAAACGAG against SFT2D2,-3.87
2,UGAAGGAAGAAUCGUCGCC against PTHLH,-0.782
3,AUAUGACCUACUACCAUCC against LURAP1,0.3
4,UCCUGGAGCAUAUCCGAGC against TMPRSS5,0.289
5,UUCUUAGCUCCCACGAUCC against ZNF512,0.51
6,UACUUGAGCACGUCGAUGA against C19orf68,-0.256
7,AAAGUGAACAUCGGGUCCC against LILRA4,-0.351
8,UUCCUCAUGAGCACCAUCC against TEDDM1,0.185
9,UCAUAGUGCAGGUAGAGCC against TRIM50,-0.491
10,AAAGUGUCUAGCCCUAUGG against MESP1,0.768
11,UUCAGGAUCGCGGUUAUCA against OR4X2,0.269
12,UGCUUGAGCAGAAUGACCG against DIO2,-2.14
13,UUAAUUGCUAUGUUGUUGG against NFS1,-0.476
14,UAAGGUUCUCCCUCACAGC against JAKMIP2,-0.785
15,UACGAUGAUAGCCUUGACC against CNOT10,-0.215
16,UGAUGUCUACAAUAUCACC against RPL21P20,-2.36
17,UAUCUCCACAUACCCGUUC against INHBA,-0.368
18,UUUAGUUCCAGUGCCUUAG against CCDC151,0.491
19,UAUUGACCAAGAUCACAUG against FASTKD2,0.878
20,UAGGCAUCCGUAUCCCUGC against FAM131B,0.847
21,UGAUCCAUGGGUUCGAUCC against ROCK2,-0.007
22,AUACGUGAUACUUCCCUCC against MS4A13,-1.19

row,Sequence,seed-corrected z-score
1,UUGCAGAUCUUUUCGCACC against S100A9,-0.59
2,AUCGUCAUAUCUACCAUUG against USP34,-1.15
3,UUUCUGGUAAAACUCCUCA against HS1BP3,0.892
4,UUAAAUGUAAGCAGGUUUC against CYTL1,0.276
5,UUCAAUAUCAUUCCGAGGC against C6orf62,0.77
6,UAAGUAUAACCAUCUGUUC against OR6C2,0.149
7,AAAUGAACAGGUUUGGAAC against GRPR,0.695
8,AGAGUGUAAUGAGUCUUUG against SCAPER,0.141
9,UUUGUUUCGCUGGUCUUUG against RYBP,-2.49
10,UCAUGAUCUAUGUAGCCCG against ODF3L1,-2.53
11,UCCAUGUUGUCGAUCAUCU against RGS9BP,-2.21
12,UAAAGGCAUAGUUUCCCUG against RGS7BP,-2.71
13,UCUGGAUUAUGGGUAGGCC against CHTOP,-1.42
14,UUUUGAGUGGGUAUCAACC against VIM,0.533
15,UACGAUAUCAGCAUUGCAG against CNOT6,0.29
16,AAAGUGACUAUUGUCAGGU against OR5M10,-0.162
17,UAUAUCCACAGUGCGGAUC against RAB13,0.253
18,AUUCCUGACAUUCACAUGC against ZNF439,0.169
19,UCUUGGUACUGGAUGCAGC against LOC645166,1.33
20,AUUGUUACUAUUGGACAGG against RFPL4A,0.248
21,UUCUGCUUUGCAUAUCUCC against POU5F1,-2.72
22,UUAAUCACCUUGUCGUUGC against ALDH3A1,-0.669

row,Sequence,seed-corrected z-score
1,UAUUAGGUCUUAUUUAUUC against NXNL2,0.499
2,UUUCAUAUGUGAAUCCUCC against TCN2,0.641
3,AGAGUUCAAAUGUAUUGUC against KLHL21,-1.34
4,UCAAGCAUCGUGUUGAGCC against TGFBI,-0.445
5,UGGUCUUAAAAUUAGAGUG against CALR3,-2.01
6,UGGGAUAUCACCAACGACG against CCDC168,-0.371
7,UUCUUUCGCAUUGCAAUGC against CMC2,0.187
8,UCAGAGCACAGAUCGGGAC against DUSP2,0.227
9,UCAAUAACCAUGAAGAUGC against FAM162A,0.76
10,UCAUGUAUUGCUGGGUGGG against LETMD1,-2.04
11,UGUUGAGUAGGUCCGUUCC against EPHA7,0.58
12,AAUGGGUCUACCUUGUUGG against PSMC5,-1.78
13,UGAUGGUAGAGUUCCAGUG against MYBL2,-0.637
14,UAGUGGAUGUCAAACGAGG against CTSD,0.501
15,UCACUGUCGCCGUCAAAGC against CCKBR,-2.68
16,UUCCUUCUCAGGAUAGUGG against IYD,0.306
17,UCUGUUAAUGCUAUUCUCC against C2orf61,0.146
18,AGCUGCUAAACUUUCAUCC against JAKMIP2,-2.59
19,AAGGGUAUCUGAGUCCUUG against RC3H2,-0.0262
20,AAUAGUACCACCAAAGCAC against ELOVL2,-0.0356
21,UUCGGACUCAGCUUCUCCA against EXD3,0.0948
22,UAACAUACUGGUCCCAUUG against PCTP,-1.08

row,Sequence,seed-corrected z-score
1,UAGUUGUCCUUCAUAAUUC against CCDC67,-2.53
2,UGUCCUACCACAGUCUUCA against LINC00703,-0.2
3,UCUUCACGCAGUAUCUUUC against SLC25A13,1.22
4,UGAUCUACUAUGGUCCCUC against CPSF6,0.287
5,UUUAUCACCAGGUUAAGCC against GLUD1,-0.205
6,AUAGAAAACACCAAGAUUA against TMEM63A,0.279
7,AACGUAGAAAAGCAUAUCG against DENND5B,-0.0535
8,UAGCAUGUAACGUGUGACC against CNTNAP1,-0.734
9,UCCUGCUACAUUUACAUCG against FERMT1,-3.31
10,AAACGAAACAUGACGACAC against RSG1,-0.0435
11,UAAACAGGCACGAAGCUUC against RPAIN,-0.43
12,AAACUUGUUUCUGCACAUG against OR2F1,1.3
13,UCCAGUAAAAGGCUGAGCG against LGI1,-3.39
14,AUAGUUGCGGAUGAAGUCU against KAZN,-3.51
15,AAAAGUAUUACAAAAAGUG against MYOD1,-0.532
16,UAGCCUAGGAGAUACAUCG against COPB2,-3.63
17,UCACUUGAUAACAAUCUCC against ZCWPW2,-0.645
18,UCGUCUAAAACCAGGAUGC against ABCC3,-0.496
19,UGAGAUAUGCGACAGAUGG against ACOX2,-0.67
